RORgamma inh: qHTS for inhibitors of ROR gamma transcriptional activity | Nuclear receptor ROR-gamma (Mus musculus), P51450 | Drosophila S2 Gal4-RORgamma UAS-luciferase reporter, 20 h | Potency, µM (highest dose often 53.6 µM), actives largely listed as inhibitors | 310,000 compounds, 5.4% hits | AID 2551, 2010; note: nearly all actives have a fitted effect of over 60% in size
Target sequence (P51450 whole entry, looked up, the tested form may be a part): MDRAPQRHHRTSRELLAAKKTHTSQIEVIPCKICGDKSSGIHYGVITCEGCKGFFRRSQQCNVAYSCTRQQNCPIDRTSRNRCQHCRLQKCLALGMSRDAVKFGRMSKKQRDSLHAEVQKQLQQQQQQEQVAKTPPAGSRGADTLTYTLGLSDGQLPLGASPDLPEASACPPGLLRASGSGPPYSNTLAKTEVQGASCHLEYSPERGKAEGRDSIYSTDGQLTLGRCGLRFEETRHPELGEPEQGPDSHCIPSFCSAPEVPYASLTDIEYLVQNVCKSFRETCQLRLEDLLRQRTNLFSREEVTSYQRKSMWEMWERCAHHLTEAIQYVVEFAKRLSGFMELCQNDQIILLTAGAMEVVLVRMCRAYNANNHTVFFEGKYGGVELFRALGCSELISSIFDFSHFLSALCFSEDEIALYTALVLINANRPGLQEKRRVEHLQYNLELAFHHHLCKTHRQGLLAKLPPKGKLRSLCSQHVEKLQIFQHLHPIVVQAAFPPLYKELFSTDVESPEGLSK
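Stable Schneider cell line, Gal4 DNA-binding domain fused to ROR gamma, UAS-luciferase. Cmpd 1 hr RT → CuSO4 700 uM final → 20 hr RT → luciferase reagent 10 min → luminescence.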
MCF10A rerep: A quantitative high throughput screen for small molecules that induce DNA re-replication in MCF 10a normal breast cells | AID 624296, 2012 | Potency, µM (highest dose often 46.1 µM), actives largely listed as activators | 350,000 compounds, 2.9% hits | MCF 10A DNA re-replication, Hoechst nuclear intensity, 48 h; note: nearly all actives have a fitted effect of over 50% in size
KB-V1 MDR tox: qHTS assay for MDR1-selective chemotherapeutics: Primary screen using the drug-selected MDR subline cells KB-V1 | KB-V1 MDR cells viability, CellTiter-Glo, 72 h | Potency, µM (top dose mostly 46.1 µM), most hits filed as cytotoxic | 400,000 compounds, 3.4% hits | AID 1347076, 2019; note: nearly all actives have a fitted effect of over 60% in size
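Readout: CellTiter-Glo luminescence, 10 min after addition. Cells: KB-V1 MDR subline, 72 h at 37 degrees C with compound. Analysis: corrected, normalized data fitted to concentration-effect curves.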
KB-3-1 cytotox: qHTS assay for MDR1-selective chemotherapeutics: Primary screen using the parental adenocarcinoma cell KB-3-1. KB-3-1 viability, CellTiter-Glo ATP luminescence, 72 h. Potency, µM (series often up to 46.1 µM), usual class: cytotoxic. 400,000 compounds, 1.4% hits. AID 1347075, 2019; note: nearly all actives have a fitted effect of over 60% in size
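Parental KB-3-1 adenocarcinoma cells in phenol-red-free DMEM with 10% FBS were pin-treated with compounds at several concentrations, incubated 72 h at 37 °C, and viability read by CellTiter-Glo luminescence; concentration-effect curves were fitted after normalization.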
SW480 rereplic: A quantitative high throughput screen for small molecules that induce DNA re-replication in SW480 colon adenocarcinoma cells. SW480 DNA re-replication, Hoechst DNA content imaging, 48 h. Potency, µM (series often up to 46.1 µM), usual class: activators. 340,000 compounds, 1.8% hits; note: nearly all actives have a fitted effect of over 55% in size
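Image-based read-out: total Hoechst fluorescence of nuclei (405 nm excitation, 500-530 nm emission), with hits raising the fraction of high-intensity nuclei. SW480 colon cells incubated 48 hr with compounds at 37 C.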
VP16 counter: VP16 counterscreen qHTS for inhibitors of ROR gamma transcriptional activity. Drosophila S2 Gal4-VP16 UAS-luciferase, luminescence, 20 h. Potency, µM (series often up to 53.6 µM), usual class: inhibitors. 310,000 compounds, 3.5% hits. AID 2546, 2010;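 note: Gal4-VP16 expression switched on by copper sulfate through the metallothionein promoter; nearly all actives have a fitted effect of over 50% in size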
Hits are given with their value; 0 = inactive; ? = inconclusive; - = no result shown; ! = not confirmed by another sample; [ ] = dose if it differs, or a comment. An excerpt weighted towards active compounds, which were near 10% of everything screened. Calls come from the whole dose curve; as a rule, active = well fitted curve in the direction sought with a large enough effect; inconclusive = small, poorly fitted or top-dose-only effect, or another doubt; inactive = no such curve, though single readings can be large; an effect the other way counts as inactive or inconclusive.

SMILES | RORgamma inh | MCF10A rerep | KB-V1 MDR tox | KB-3-1 cytotox | SW480 rereplic | VP16 counter
COc1ccc(OC(=O)N2CCOCC2)cc1 | 0 | 0 | 0 | 0 | 0 | 0
CN(C)S(=O)(=O)N1CCCC(C(=O)c2ccc(C(F)(F)F)cc2)C1 (centres undefined) | 0 | 0 | 23µM | 0 | 0 | 0
COC(=O)c1ccccc1NC(=O)N1c2ccccc2Sc2ccccc21 | 0[10 µM] | 8.2µM | 0 | ? | 0 | 0
Cc1cccc(N2CCN(S(=O)(=O)c3csc(C(N)=O)c3)CC2)c1C | - | - | 0 | 21µM | - | -
Oc1ccccc1CNc1cnc2ccccc2c1 | ? | 0 | 0 | 0 | 0 | ?
CC(C)c1ccc(NC(=S)Nc2ccc(OC(F)(F)F)cc2)cc1 | 8.9µM | 0 | 0 | 0 | 0 | 11µM
CC1(C(=O)Nc2ccc3[nH]ncc3c2)CCN1C(=O)Cc1ccc(-c2ccccc2)cc1 (centres undefined) | - | - | 0 | 0 | - | -
COc1cc(CNn2cn[nH]c2=S)cc(Cl)c1OCc1ccccc1 | 3.5µM | 0 | 0 | 0 | 0 | ?
O=c1oc2c(CN3CCOCC3)c(O)ccc2c2c1CCCC2 | 0 | 0 | 0 | 0 | 0[9.22 µM] | 0
COc1ccc(OC)c(C2=NS(=O)(=O)N(C)C(C(=O)Nc3ccc(F)cc3F)=C2)c1 | ? | 0 | 13µM! | 0 | 0 | 0
CC1(C)[C@@H](O)CC[C@]2(C)C3C(O)C=C4[C@H]5C[C@@](C)(CO)CC[C@]5(C)CC[C@]4(C)[C@]3(C)CC[C@@H]12 (some centres undefined) | 0 | 13µM | 0 | 0 | 0 | 0
CN1C/C(=C/c2ccc(B(O)O)cc2)C(=O)/C(=C/c2ccc(B(O)O)cc2)C1 | 2µM | - | - | - | - | 4.5µM
C=C1CC2(OC1=O)c1ccccc1CCc1ccccc12 | - | 2.9µM | 0 | ? | 4.1µM | -
O=C(NC1CCCC1)C(c1ccsc1)N(Cc1ccccc1)C(=O)Cc1cccs1 (centres undefined) | 0 | 0 | 4.61µM | 0 | 0 | 0
COc1cc2nc(SCc3ccc(Cl)cc3)n3nc(CCn4nc(C)cc4C)nc3c2cc1OC | - | - | ? | 0 | - | -
O=C(/C=C/c1ccc(O)c(O)c1)c1ccc(S(=O)(=O)N2CCCCCC2)cc1 | 13µM | ? | 0 | 0 | ? | ?
O=C(NCc1ccccc1Cl)c1ccc(NC(=O)N2CCSc3ccccc32)cc1 | - | - | 0 | 0 | - | -
CC(C)CCNC(=O)C(=O)Nc1ccc2c(c1)N(S(=O)(=O)c1cccs1)CCC2 | - | ? | ? | 5.8µM | ? | -
O=C(CN1C(=O)c2cccc3cccc1c23)N1CCN(c2ccccc2)CC1 | 0 | 23µM | 0 | 0 | ? | 0[0.365 µM]
Cc1ccc(C)c(C(=O)CN2C(=O)c3ccccc3C2=O)c1 | 0 | 0 | 0 | 0 | 0 | 0
FC(F)(F)Oc1ccccc1C(c1nnnn1-c1ccc2c(c1)OCCO2)N1CCN(C/C=C/c2ccccc2)CC1 (centres undefined) | - | - | ? | 0 | - | -
O=C(NCC1CCCO1)c1csc2c1CCCCC2 (centres undefined) | 0 | 2.6µM | 0 | 0 | 0 | 0
O=C(COc1ccccc1F)OCc1cc(=O)n2nc(-c3cccs3)sc2n1 | - | - | 0 | 0 | - | -
O=Cc1cnc(N2CCCCC2)s1 | 0 | 0 | 0 | 0 | 0 | 0
CC(C)CNC(=O)C1C(=O)Nc2ccccc2C(=O)N1C(C)(C)C (centres undefined) | - | - | 0 | 0 | - | -
SMILES | RORgamma inh | MCF10A rerep | KB-V1 MDR tox | KB-3-1 cytotox | SW480 rereplic | VP16 counter
CC1=C(C(=O)OCc2ccccc2)C(c2ccc3ccccc3c2)NC(=O)N1CCCC(=O)O (centres undefined) | 11.2µM | 0 | 0 | 0 | 0 | 0
Cc1ccc(C(=O)O)cc1NC(=S)NCCc1ccccc1 | 0 | 0 | 0 | 0 | 0 | 0
CC(NC(=O)CCCC1=NS(=O)(=O)c2ccccc2N1)c1ccccc1 (centres undefined) | - | - | 0 | 0 | - | -
Clc1ccc(-n2nnnc2SCc2cn3ccccc3n2)cc1 | ? | ? | 0 | 0 | 0 | 0
COC(=O)c1ccc([N+](=O)[O-])c(CS(=O)(=O)c2ccc(Cl)cc2)c1 | 0 | 0 | 0 | 0 | 0 | 0
CC(C)NC(=O)c1ccccc1-c1ccccc1 | 0 | 0 | 0 | 0 | 0 | 0
CCC(CO)Nc1ccn2nc(-c3cccs3)cc2n1 (centres undefined) | - | - | 0 | 0 | - | -
COc1ccccc1NC1=C(Cl)C(=O)OC1OC(=O)c1ccco1 (centres undefined) | ? | ? | 0 | 0 | ? | 0
O=C1OCCC1Sc1nnc(-c2ccc3c(c2)OCO3)o1 (centres undefined) | 10µM | ? | 0 | 0 | 0 | ?
O=C(C[n+]1csc2ccccc21)c1ccc(O)c(O)c1 | - | - | 0 | 0 | - | -
CC1CC=CC2C1C(=O)N(Cc1ccccc1)C2c1ccc(F)c(/C=C/c2ccccc2)c1 (centres undefined) | 0 | - | - | - | - | 0
CCC(C)(C)n1nnnc1C(c1cccs1)N1CCCCC1 (centres undefined) | 0 | 0 | 0 | 0 | 0 | 0
COc1ccc(N/C=C/C(=O)c2cc(OC)c(OC)c(OC)c2)cc1 | 0 | 5.2µM | ? | 3.7µM | 5.8µM | 0
CC(=O)c1c(N2CCN(c3cccc(Cl)c3)CC2)nc(=S)n(-c2ccccc2)c1C | 20µM | 0 | 0 | 0 | 0 | ?
CCn1cc([N+](=O)[O-])c(C(=O)Nc2ccn(C34CC5CC(CC(C5)C3)C4)n2)n1 | 0 | 0 | 0 | 0 | 0 | ?
COc1ccc(OC)c2[nH]c(=O)c(CCNC(C)=O)cc12 | 0 | 0 | 0 | 0 | 0 | 0
Cc1ccc(CNc2ncnc3c2c(-c2ccccc2)cn3-c2ccccc2)cc1 | - | - | 0 | 0 | - | -
CCc1ccc(N2C(=O)CN(Cc3cc(OC)c(OC)c(OC)c3)C2=S)cc1 | ? | 0 | 7.3µM | 0 | 0 | 0
O=C(Nc1cccc(O)c1)c1noc2c1CCc1ccccc1-2 | 0.35µM | 0 | 23µM! | 0 | 0 | 1.4µM
CCn1c(SCC(=O)Nc2ccc(C)cc2Br)nnc1-c1nonc1NC(C)=O | - | - | 0 | 0 | - | -
Cc1ccc(Cl)cc1NC(=S)N/N=C/c1cccc2ccccc12 | 0.79µM | 8.2µM | 2.1µM | 5.8µM | 8.2µM | 2.5µM
COc1ccc(OC)c(-n2c(SCC(=O)NCC3CCCO3)nc3ccccc3c2=O)c1 (centres undefined) | - | 0 | 0 | 0 | 0 | -
O=C(N/N=C/c1sc(N2CCOCC2)nc1-c1ccccc1)c1ccccc1O | 2.2µM | ? | ? | ? | ? | 2.8µM

Assay outcomes from PubChem.
